Each structure is given as a SMILES string. Records with an inconclusive call do not appear. Unmarked numbers belong to inactive results. The source made the active and inactive calls. Calls come from the whole dose curve; as a rule, active = well fitted activation curve with a large enough effect in the repeat runs; inconclusive = weak or mixed curves; inactive = flat fitted curve, though single readings scatter.
% is set by controls: 0 for no effect and ±100 for the full control effect; potency is the fitted concentration of half-maximal effect.

This test in a line: A CellTox Green Cytotoxicity Assay to monitor cytotoxicity in HEK293 cells - 40 hour (AID 1224871). Note: nearly all actives have a fitted effect of over 45% in size. The conditions noted are these: CellTox Green fluorescence; series mostly up to 76.8 µM; cytotoxicity increase: at the top concentration. An excerpt:
National Center for Advancing Translational Sciences [NCATS]
NIH Chemical Genomics Center [NCGC]
U.S. Environmental Protection Agency [EPA]
National Institutes of Environmental Health Sciences [NIEHS]
National Toxicology Program [NTP]
Cell-based models are critical for drug discovery. Determining the natural cytotoxic effects resulting from test compounds is an essential research activity. A CellTox Green Cytotoxicity Assay to monitor cytotoxicity in real time of continues cell culture during 40 hours of the compound treatment was used to screen Tox21 10K library compounds in Hek293 cells. CellTox Green Cytotoxicity Assay is a nonlytic, homogeneous, biofluorescent method to measure cytotoxicity in cell culture after experimental manipulation. The assay system uses a proprietary asymmetric cyanine dye that is excluded from viable cells but preferentially stains the dead cell's DNA. […] Viable cells produce no appreciable increases in fluorescence. Therefore, the fluorescence signal produced by the binding interaction with dead cell DNA is proportional to cytotoxicity.
The mixture of Hek293 cell suspension and reagents were dispensed at 600cells/6 ul/well in 1536-well tissue culture treated black solid bottom plates using a Multidrop dispenser. After the assay plates were incubated at a 37 C/5% CO2 incubator for 5 hours, 23 nL of compounds dissolved in DMSO, positive and negative controls was transferred to the assay plate by a pintool work station. The plates were incubated at 37 C for 40 hours. The fluorescence intensity were measured at 0h, 8h, 16h, 24h, 32h and 40h time points using ViewLux plate reader during compound treatment.
`CC(=O)Nc1ccc(S(=O)(=O)Nc2ccc([N+](=O)[O-])cc2)cc1`: the “cytotoxicity increase” value is -1.77% [at 35.3 µM]. For `O=C(O)c1cc(Cl)cc([N+](=O)[O-])c1Cl`, the “cytotoxicity increase” value was -3.85%.

Turning to `C=CC(OCC)OCC`, the “cytotoxicity increase” value is -0.803%. Still for that read-out and setting: then `O=C(OCC(O)CO)c1ccccc1Nc1ccnc2c(C(F)(F)F)cccc12` (stereo not given), with -2.04% [at 35.3 µM]; and `Nc1cccc(O)c1`, with -4.45%.

As for `CCC(C)NC(N)=O` (stereo not given), the “cytotoxicity increase” value was -2.49%.

As to `Cc1cc(C(C)(C)C)c(O)c(C)c1CC1=NCCN1`, the “cytotoxicity increase” value was -6.9% [at 35.3 µM].

`CO[C@@H]1[C@@H](OC(N)=O)[C@@H](O)[C@H](Oc2ccc3c(O)c(NC(=O)c4ccc(O)c(CC=C(C)C)c4)c(=O)oc3c2C)OC1(C)C`: the “cytotoxicity increase” value was -3.95% [at 35.3 µM]. The same measure, in the same setting: for `CCOc1cc(NC(C)=O)ccc1C(=O)OC` the value was 10.1% [at 35.3 µM]. The same measure, in the same setting: for `BrCc1cccc(Oc2ccccc2)c1` the value was 0.115%; for `CC1=C(C(=O)O)N2C(=O)[C@@H](NC(=O)[C@H](N)c3ccc(O)cc3)[C@H]2SC1`, -0.58% [at 35.3 µM]. Same read-out and setting: then `COC(=O)C1CC(=O)C(C(=O)OC)CC1=O` (stereo not given), with 1.85% [at 6.97 µM]. Take `c1ccc2c(c1)ccc1c3ccccc3ccc21`: the “cytotoxicity increase” value is 1.55% [at 35.3 µM]. Turning to `CCCCOCCOC(=O)COc1nc(Cl)c(Cl)cc1Cl`, the “cytotoxicity increase” value was 11.1%. `CC(C)(C)c1n[nH]c(=S)n(N)c1=O`: the “cytotoxicity increase” value was -9.02%. Same read-out and setting: then `Cc1cc2cc3c(C)cc(=O)oc3c(C)c2o1`, with 0.816% [at 35.3 µM]; and `CC(C)NCC(O)COc1ccc(COCCOC(C)C)cc1` (stereo not given), with 1.89% [at 35.3 µM]; and `CC(C)C(=O)OCc1cccc(OC(=O)[C@@H]2N3C(=O)[C@@H](NC(=O)Cc4ccccc4)[C@H]3SC2(C)C)c1`, with -7.84% [at 35.3 µM]. Turning to `CCCCCCCCCCl`, the “cytotoxicity increase” value is -1.11%. The same measure, in the same setting: then `COc1ccc(Br)c(C)c1`, with 3.85%; and `Cc1cccc(C)c1OCC(C)N` (stereo not given), with 8.83% [at 35.3 µM]. Consider `Cc1cccc2nccnc12`, for which the Potency was 24.5 µM (active). Take `CCC(CC)CO`: the “cytotoxicity increase” value is -0.212%.

In the case of `CCCCNc1ccc(C(=O)OCCN(C)C)cc1`, the “cytotoxicity increase” value was -20.8% [at 35.3 µM]. For `N[C@@H](CCC(=O)Nc1ccc([N+](=O)[O-])cc1)C(=O)O`, the “cytotoxicity increase” value was 9.4%. As to `CC1COc2ccccc2N1` (stereo not given), the “cytotoxicity increase” value was -14.9%. Take `Cc1cc(NC(=O)C2=C(O)c3ccccc3S(=O)(=O)N2C)no1`: the “cytotoxicity increase” value is -19.5% [at 35.3 µM].

On to `O=C1c2ccccc2C(=O)N1CCl`, for which the “cytotoxicity increase” value is -1.16%. Turning to `CCCCNC1CC(C)(C)NC(C)(C)C1`, the “cytotoxicity increase” value was -12%.

With `CCN(C)C(=O)Oc1cccc([C@H](C)N(C)C)c1`, the “cytotoxicity increase” value is 4.86% [at 35.3 µM].

Turning to `COc1cc2c(cc1OC)C(=O)CC2`, the “cytotoxicity increase” value is 2.55% [at 35.3 µM]. Consider `Brc1ccc(-c2ccccc2)cc1`, for which the “cytotoxicity increase” value was 0.465%. For the compound `Nc1ccc2cc(S(=O)(=O)O)cc(O)c2c1`, the “cytotoxicity increase” value was -15.6%. In the case of `ClCCCl`, the “cytotoxicity increase” value is -11.5%.

`O=S(=O)(O)c1ccc2cc(O)c(S(=O)(=O)O)cc2c1`: the “cytotoxicity increase” value was 3.41%. `OCCN(CCO)c1cccc(Cl)c1`: the “cytotoxicity increase” value is 1.74%. As to `CCOC(=O)c1ccc(OC(=O)CCCCCN=C(N)N)cc1`, the “cytotoxicity increase” value is -35% [at 35.3 µM]. On the same count and under the same terms, then `O=C(O)CCSSCCC(=O)O`, with -5.12%; and `Cc1ccc2ccc(Cl)cc2n1`, with -0.16% [at 35.3 µM]; and `O=C(OCc1ccccc1)C(=O)OCc1ccccc1`, with -3.19%.

Values taken from PubChem BioAssay (Tox21).
